Assay results as given in PubChem BioAssay (NCATS).
Records with an inconclusive call do not appear. Calls of active or inactive are those of the source. Unless noted, the call rests on the fitted dose curve; in most records, active means well fitted curve in the direction sought with a large enough effect; inconclusive means small, poorly fitted or top-dose-only effect, or another doubt; inactive means no such curve, though single readings can be large; an effect the other way counts as inactive or inconclusive.

Columns and labels:
[1] = Validation of Assay for Modulators of Lamin A Splicing (AID 1459; active means well fitted curve in the direction sought with a large enough effect in the signal ratio; the % refers to the signal ratio;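 further: cells exposed to compound for two days before reading; 0% is about no effect; ratio rise marks activators and ratio drop marks inhibitors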)
Method in brief: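 HeLa S3 lamin A-EGFP/DsRed2 stable clone, 600 cells/well, Opti-MEM 2% FBS; compounds by pin tool; 48 hrs, 37 °C/5% CO2; Acumen 488 nm scan, objects 10-100 um; GFP/RFP intensity ratio.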

[2] = target: DNA repair nuclease/redox regulator APEX1 (Homo sapiens) (UniProt P27695); assay: qHTS Validation Assay for Inhibitors of the Human Apurinic/apyrimidinic Endonuclease 1 (APE1) (AID 1705;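 further: TAMRA fluorescence gain over two minutes as APE1 cuts a quenched THF abasic duplex; series mostly up to about 57 µM; on the % scale 0 is the no-effect control and ±100 the full control effect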)
Method in brief: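 qHTS, 1536-well. APE1 + cpd 15 min RT → 50 nM TAMRA/BHQ-2 THF-abasic dsDNA substrate → kinetic fluorescence, 3 reads/60 s; delta(read3−read1) = reaction progress. No-enzyme buffer = negative control.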

[3] = Counterscreen for APE1 Inhibitors: Fluorescent Dye Displacement Validation Assay (AID 1707);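 further: plate controls were ThO with dsDNA and no compound for no effect and ThO without dsDNA for full effect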
Method in brief: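 Counterscreen flags promiscuous DNA binders: compounds displacing ThO from duplex DNA (abasic THF site, 50 nM) reduce 540 nm emission (480 nm excitation). ThO 250 nM final; Tris-HCl pH 7.5 with NaCl, MgCl2 and Tween-20.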

[4] = target: Endonuclease 4 (Escherichia coli (strain K12)) (UniProt P0A6C1); assay: Counterscreen for APE1 Inhibitors: qHTS Validation Assay for Inhibitors of Endonuclease IV (AID 1708); further: on the % scale 0 is the no-effect control and ±100 the full control effect
Method in brief: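 Incision of a double-stranded 50 nM TAMRA/BHQ-2 abasic substrate was followed kinetically (525/598 nm, reads every 60 s) after 15 min enzyme–compound preincubation with 2 nM EndoIV in pH 7.5 Tris buffer with MgCl2, DTT and Tween-20; concentration-response format.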

[5] = qHTS for differential inhibitors of proliferation of Plasmodium falciparum line 7G8 (AID 1815);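 further: parasite growth measured after three days of incubation; plate controls were vehicle wells for no effect and reference inhibitor wells for full effect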
[6] = qHTS for differential inhibitors of proliferation of Plasmodium falciparum line GB4 (AID 1816); settings: Potency: Plasmodium falciparum GB4 proliferation inhibition;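 further: parasite growth measured after 72 h incubation; 0% = vehicle DMSO and -100% = reference inhibitor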
[7] = qHTS for differential inhibitors of proliferation of Plasmodium falciparum line 3D7 (AID 1876);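 further: parasite growth measured after three days of culture; 0% = vehicle wells and -100% = reference inhibitor wells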
[8] = qHTS for differential inhibitors of proliferation of Plasmodium falciparum line D10 (AID 1877);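 further: parasites grown with compound for 72 h before DNA staining; plate controls were vehicle wells for no effect and reference inhibitor wells for full effect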
[9] = qHTS for differential inhibitors of proliferation of Plasmodium falciparum line Dd2 (AID 1882); settings: Potency: Plasmodium falciparum Dd2 proliferation inhibition;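 further: series mostly up to about 29 µM; plate controls were DMSO vehicle for no effect and 0.29 µM artemisinin for full effect; nearly all actives have a fitted effect of over 65% in size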
Method in brief: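 SYBR Green DNA fluorescence (ex 485, em 535 nm) after overnight lysis quantifies parasite growth; compound exposure lasted 72 h at 37 C on infected red cells at 2.5% hematocrit, 0.3% parasitemia (final). Artemisinin 0.29 uM and vehicle wells define normalization.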

[10] = qHTS for differential inhibitors of proliferation of Plasmodium falciparum line HB3 (AID 1886); settings: Potency: Plasmodium falciparum HB3 proliferation inhibition;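 further: parasites grown with compound for 72 h before SYBR Green readout; plate controls were vehicle for no effect and reference inhibitor for full effect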
[11] = target: Ferritin light chain (Equus caballus) (UniProt P02791); assay: qHTS Validation Assay for Identification of Novel General Anesthetics (AID 2323); further: series mostly up to about 77 µM; on the % scale 0 is the no-effect control and ±100 the full control effect
Method in brief: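 Fluorescence at 535 nm (excitation 380 nm) reported loss of 1-AMA binding to horse-spleen apoferritin (10 uM) in PBS with 50% saturated 1-aminoanthracene, after 10 min room-temperature incubation with compound; values from Hill fits of normalized response.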

[12] = target: ATP-dependent DNA helicase Q1 (Homo sapiens) (UniProt P46063); assay: qHTS Validation Assay for Inhibitors of RecQ-Like Dna Helicase 1 (RECQ1) (AID 2353);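 further: plate controls were DMSO vehicle for no effect and enzyme-free control for full effect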
Method in brief: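 RECQ1T1 50 nM; forked duplex (20 bp + 30-nt ss tails) 200 nM, ATP 2 mM final; pH 8.0, 2 mM MgCl2, 2.5 ug/ml poly(dI-dC); 15 min compound preincubation; discontinuous kinetic read over 2 h at RT.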

[13] = Validation screen for small molecules that induce DNA re-replication in MCF 10A normal breast cells (AID 463097); further: 0% is about no effect; nearly all actives have a fitted effect of over 60% in size
Method in brief: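 Image-based qHTS: normal breast cells are incubated with compound for 48 hr, stained with Hoechst, and scanned for total nuclear fluorescence. Compounds raising the fraction of nuclei with elevated DNA content count as re-replication inducers.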

[14] = Quantitative high throughput screen for delayed death inhibitors of the malarial parasite plastid, 96 hour incubation (AID 488745);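 further: luciferase-expressing P. falciparum in erythrocytes at 2% hematocrit and 0.1% parasitemia; series mostly up to about 29 µM; on the % scale 0 is the no-effect control and ±100 the full control effect; nearly all actives have a fitted effect of over 70% in size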
Method in brief: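 Readout is firefly luciferase luminescence from an integrated reporter in P. falciparum; lower signal marks inhibited growth. Cultures at 2% hematocrit and 0.1% parasitemia were treated with compound across two generations (96 h, 37 C, 5% CO2).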

[15] = Quantitative high throughput screen for delayed death inhibitors of the malarial parasite plastid, 48 hour incubation (AID 488752); further: on the % scale 0 is the no-effect control and ±100 the full control effect; nearly all actives have a fitted effect of over 65% in size
Method in brief: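 First, compound was pinned into RPMI 1640 medium containing 0.5% Albumax. Next, reporter-parasite-infected erythrocytes were added to 2% hematocrit and 0.1% parasitemia. After 48 h at 37 C under 5% CO2, luciferase detection reagent was added and luminescence read.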

[16] = target: M-phase phosphoprotein 8 (Homo sapiens) (UniProt Q99549); assay: qHTS Validation Assay for Inhibitors for MPP8 Chromodomain Interactions with Methylated Histone Tails (AID 488949);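 further: 50 nM MPP8 with 50 nM peptide preformed then compounds added for 30 min; AlphaScreen signal from MPP8 chromodomain bound to biotinylated H3K9me3 peptide; top concentration of the series differs between compounds; on the % scale 0 is the no-effect control and ±100 the full control effect; nearly all actives have a fitted effect of over 55% in size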
Method in brief: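 50 nM MPP8 + 50 nM b-H3K9me3 peptide, PBS pH 7.4/0.01% Tween-20, 30 min RT; + cpd 30 min RT; + AlphaScreen donor/Ni-chelate acceptor beads 10 ug/mL final, 30 min dark; luminescence read.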

[17] = target: Thyrotropin receptor (Homo sapiens) (UniProt P16473); assay: qHTS Assay for Antagonists of the Thyroid Stimulating Hormone Receptor (AID 488980); further: series mostly up to about 58 µM; 0% is about no effect
Method in brief: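 Readout is cAMP by HTRF competition between cellular cAMP and cAMP-d2 for a cryptate-labelled antibody. Antagonism was assessed in TSHR-transfected HEK293 cells stimulated with 4 nM TSH (EC80, final) in the presence of RO 20-1724.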

[18] = target: Thyrotropin-releasing hormone receptor (Homo sapiens) (UniProt P34981); assay: qHTS for Small Molecule Agonists and Allosteric Enhancers of Human TRH Receptor: Validation Screen for Agonists (AID 493127;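 active means calcium activation more than 3 SD above the typical response in the agonist read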;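 further: intracellular calcium rise by fluo-8 fluorescence before TRH EC20 addition; 0% is about no effect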); settings: TRH receptor agonist cell assay; at 2 µM; hits give high values
Method in brief: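 Compounds are added by online pintool to dye-loaded TRHR cells while fluorescence is recorded every second. A rise in calcium signal during the agonist read marks activation; a later 10 nM TRH addition (EC20) serves the separate enhancer mode.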

[19] = target: Galactokinase (Homo sapiens) (UniProt P51570); assay: qHTS Validation Assay for Inhibitors of Human Galactokinase (GALK) (AID 493189); further: 0% is about no effect
Method in brief: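 5 nM GALK / 100 uM galactose / 35 uM ATP, 20 mM HEPES pH8.0, 5 mM MgCl2, 60 mM NaCl, 1 mM DTT, 0.01% BSA (final). RT 1 h; Kinase-Glo Plus luminescence.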

[20] = Validation screen for small molecules that induce DNA re-replication in SW480 colon adenocarcinoma cells (AID 504364); further: 0% is about no effect
Method in brief: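 Image-based qHTS: compounds were incubated with SW480 cells for 48 hr, nuclei stained with Hoechst, and per-nucleus fluorescence intensity scanned to flag cells with excess DNA content.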

DNA repair nuclease/redox regulator APEX1 (Homo sapiens), sequence (P27695 whole entry, looked up): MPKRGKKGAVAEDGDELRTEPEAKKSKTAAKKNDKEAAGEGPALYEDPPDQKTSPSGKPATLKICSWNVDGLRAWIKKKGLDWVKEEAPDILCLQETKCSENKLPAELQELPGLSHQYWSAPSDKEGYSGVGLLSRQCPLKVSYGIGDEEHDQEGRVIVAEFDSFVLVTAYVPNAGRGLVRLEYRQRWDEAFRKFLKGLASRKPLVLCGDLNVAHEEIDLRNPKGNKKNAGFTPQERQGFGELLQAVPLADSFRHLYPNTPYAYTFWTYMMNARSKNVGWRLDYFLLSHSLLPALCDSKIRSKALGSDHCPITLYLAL
M-phase phosphoprotein 8 (Homo sapiens), sequence (Q99549 whole entry, looked up): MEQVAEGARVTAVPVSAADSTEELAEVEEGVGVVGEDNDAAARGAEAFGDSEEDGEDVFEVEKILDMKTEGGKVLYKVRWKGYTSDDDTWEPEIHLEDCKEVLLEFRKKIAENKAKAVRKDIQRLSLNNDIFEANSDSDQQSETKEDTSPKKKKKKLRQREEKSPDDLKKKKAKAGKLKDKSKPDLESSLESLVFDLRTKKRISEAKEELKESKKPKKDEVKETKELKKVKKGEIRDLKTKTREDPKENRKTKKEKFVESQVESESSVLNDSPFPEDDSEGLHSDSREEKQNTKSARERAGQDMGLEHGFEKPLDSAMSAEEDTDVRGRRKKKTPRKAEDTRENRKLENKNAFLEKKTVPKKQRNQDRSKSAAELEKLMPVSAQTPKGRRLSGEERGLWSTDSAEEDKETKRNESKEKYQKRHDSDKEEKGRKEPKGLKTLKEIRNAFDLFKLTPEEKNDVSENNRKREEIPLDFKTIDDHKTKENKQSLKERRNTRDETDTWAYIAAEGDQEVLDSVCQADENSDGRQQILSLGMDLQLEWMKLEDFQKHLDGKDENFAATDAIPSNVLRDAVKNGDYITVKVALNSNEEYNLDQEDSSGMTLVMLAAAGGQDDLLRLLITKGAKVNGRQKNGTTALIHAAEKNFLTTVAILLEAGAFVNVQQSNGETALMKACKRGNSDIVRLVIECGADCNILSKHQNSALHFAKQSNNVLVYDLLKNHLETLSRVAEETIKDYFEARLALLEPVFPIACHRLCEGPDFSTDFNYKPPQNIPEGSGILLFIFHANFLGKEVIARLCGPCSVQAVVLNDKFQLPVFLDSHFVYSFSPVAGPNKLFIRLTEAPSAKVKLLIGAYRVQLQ
Galactokinase (Homo sapiens), sequence (P51570 whole entry, looked up): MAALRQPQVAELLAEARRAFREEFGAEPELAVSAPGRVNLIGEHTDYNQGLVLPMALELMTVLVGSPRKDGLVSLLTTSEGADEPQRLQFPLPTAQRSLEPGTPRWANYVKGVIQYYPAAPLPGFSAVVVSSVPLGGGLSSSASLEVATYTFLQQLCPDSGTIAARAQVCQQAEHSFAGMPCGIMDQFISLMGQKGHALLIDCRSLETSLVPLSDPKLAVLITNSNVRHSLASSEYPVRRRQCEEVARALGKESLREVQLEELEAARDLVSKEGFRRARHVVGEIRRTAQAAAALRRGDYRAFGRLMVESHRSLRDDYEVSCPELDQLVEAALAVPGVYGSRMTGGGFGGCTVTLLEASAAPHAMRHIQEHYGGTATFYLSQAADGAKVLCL
ATP-dependent DNA helicase Q1 (Homo sapiens), sequence (P46063 whole entry, looked up): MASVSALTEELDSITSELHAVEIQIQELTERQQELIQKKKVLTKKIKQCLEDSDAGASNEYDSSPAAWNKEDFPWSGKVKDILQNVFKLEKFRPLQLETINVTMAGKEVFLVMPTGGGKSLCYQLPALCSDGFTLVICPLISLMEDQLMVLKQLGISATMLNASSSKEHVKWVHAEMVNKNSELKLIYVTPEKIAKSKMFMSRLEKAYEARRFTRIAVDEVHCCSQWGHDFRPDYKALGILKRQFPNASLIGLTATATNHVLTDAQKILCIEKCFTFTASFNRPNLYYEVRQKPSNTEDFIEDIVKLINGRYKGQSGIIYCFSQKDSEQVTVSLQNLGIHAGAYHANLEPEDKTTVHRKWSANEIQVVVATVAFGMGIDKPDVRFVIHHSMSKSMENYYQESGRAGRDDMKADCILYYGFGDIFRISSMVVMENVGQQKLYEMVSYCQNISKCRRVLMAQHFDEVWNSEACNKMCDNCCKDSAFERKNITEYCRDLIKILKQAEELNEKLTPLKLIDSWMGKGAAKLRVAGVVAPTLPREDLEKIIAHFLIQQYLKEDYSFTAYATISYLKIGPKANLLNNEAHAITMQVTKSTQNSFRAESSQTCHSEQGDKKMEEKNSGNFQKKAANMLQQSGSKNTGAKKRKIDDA
Ferritin light chain (Equus caballus), sequence (P02791 2-175 limits assumed): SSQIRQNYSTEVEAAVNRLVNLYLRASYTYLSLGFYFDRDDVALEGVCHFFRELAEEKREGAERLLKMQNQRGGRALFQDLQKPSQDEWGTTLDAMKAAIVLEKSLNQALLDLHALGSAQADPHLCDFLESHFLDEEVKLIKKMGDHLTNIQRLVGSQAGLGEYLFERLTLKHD
Thyrotropin receptor (Homo sapiens), sequence (P16473 whole entry, looked up): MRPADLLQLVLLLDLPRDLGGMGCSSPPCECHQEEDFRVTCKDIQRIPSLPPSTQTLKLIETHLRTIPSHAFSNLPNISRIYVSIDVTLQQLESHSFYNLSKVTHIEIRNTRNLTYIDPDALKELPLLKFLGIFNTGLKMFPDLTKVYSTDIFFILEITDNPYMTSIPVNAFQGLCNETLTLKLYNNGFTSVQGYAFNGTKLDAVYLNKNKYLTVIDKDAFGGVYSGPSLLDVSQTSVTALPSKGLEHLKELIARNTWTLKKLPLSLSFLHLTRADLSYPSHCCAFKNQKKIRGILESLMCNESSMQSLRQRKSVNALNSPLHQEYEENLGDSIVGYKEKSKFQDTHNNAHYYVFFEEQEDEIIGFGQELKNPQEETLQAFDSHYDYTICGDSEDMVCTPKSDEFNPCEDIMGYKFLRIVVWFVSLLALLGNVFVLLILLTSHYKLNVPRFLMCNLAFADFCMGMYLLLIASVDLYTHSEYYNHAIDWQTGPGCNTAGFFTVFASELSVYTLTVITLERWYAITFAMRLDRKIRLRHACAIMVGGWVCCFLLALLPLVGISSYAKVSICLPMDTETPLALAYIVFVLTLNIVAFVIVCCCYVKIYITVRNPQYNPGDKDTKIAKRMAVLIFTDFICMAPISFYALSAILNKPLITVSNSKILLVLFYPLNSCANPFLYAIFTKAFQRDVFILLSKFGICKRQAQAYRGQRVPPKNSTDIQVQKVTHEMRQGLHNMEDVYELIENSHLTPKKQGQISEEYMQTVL
Thyrotropin-releasing hormone receptor (Homo sapiens), sequence (P34981 whole entry, looked up): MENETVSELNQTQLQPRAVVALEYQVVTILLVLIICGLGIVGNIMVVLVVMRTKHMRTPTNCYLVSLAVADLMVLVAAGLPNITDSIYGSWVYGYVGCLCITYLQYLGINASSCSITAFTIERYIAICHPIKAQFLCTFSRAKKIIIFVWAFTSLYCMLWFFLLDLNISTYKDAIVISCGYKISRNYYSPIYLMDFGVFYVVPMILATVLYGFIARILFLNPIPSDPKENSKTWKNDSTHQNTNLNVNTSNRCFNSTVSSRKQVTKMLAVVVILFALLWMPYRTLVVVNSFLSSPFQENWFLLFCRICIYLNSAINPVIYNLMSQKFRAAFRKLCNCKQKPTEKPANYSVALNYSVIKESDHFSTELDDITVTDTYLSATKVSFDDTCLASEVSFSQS

OC[C@H]1O[C@@H](n2cnc3c(N[C@H]4CC5CCC4C5)ncnc32)[C@H](O)[C@@H]1O (stereo not given in full)
inactive: outcome [1] | Potency [2] | Potency [3] | outcome [4] | Potency [5] | Potency [6] | Potency [7] | Potency [8] | Potency [9] | Potency [10] | outcome [11] | Potency [12] | outcome [13] | Potency [14] | Potency [15] | Potency [16] | outcome [17] | activation [18] 0.875% | outcome [19] | outcome [20]
